Experimental data reported in ChEMBL document CHEMBL2218924, “A broad activity screen in support of a chemogenomic map for kinase signalling research and drug discovery” (Biochem J, 2013).

How the values were obtained:
[1] = target: ALK tyrosine kinase receptor (Homo sapiens) (UniProt Q9UM73); settings: at 10 µM
[2] = target: T1, Activin receptor type-1B (Homo sapiens) (UniProt P36896); settings: at 1 µM
T1 sequence (whole entry): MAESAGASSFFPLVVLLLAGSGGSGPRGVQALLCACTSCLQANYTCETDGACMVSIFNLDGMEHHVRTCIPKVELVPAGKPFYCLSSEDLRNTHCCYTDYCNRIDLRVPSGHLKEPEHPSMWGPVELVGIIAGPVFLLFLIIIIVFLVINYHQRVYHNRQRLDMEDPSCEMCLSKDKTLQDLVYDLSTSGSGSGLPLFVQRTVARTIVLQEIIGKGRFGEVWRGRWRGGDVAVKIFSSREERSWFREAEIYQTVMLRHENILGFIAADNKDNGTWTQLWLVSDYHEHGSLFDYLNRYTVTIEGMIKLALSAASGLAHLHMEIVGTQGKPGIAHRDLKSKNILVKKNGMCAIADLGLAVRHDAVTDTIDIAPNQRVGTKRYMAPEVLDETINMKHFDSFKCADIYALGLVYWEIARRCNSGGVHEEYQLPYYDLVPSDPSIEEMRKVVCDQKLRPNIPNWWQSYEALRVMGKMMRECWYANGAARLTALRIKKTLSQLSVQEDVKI

[3] = target: T1, Activin receptor type-1B (Homo sapiens); settings: at 10 µM
[4] = target: T2, AMP-activated protein kinase (AMPK) alpha-1/beta-1/gamma-1 (Homo sapiens) (UniProt P54619+Q9Y478+Q13131); settings: at 1 µM
T2 sequence (P54619 whole entry): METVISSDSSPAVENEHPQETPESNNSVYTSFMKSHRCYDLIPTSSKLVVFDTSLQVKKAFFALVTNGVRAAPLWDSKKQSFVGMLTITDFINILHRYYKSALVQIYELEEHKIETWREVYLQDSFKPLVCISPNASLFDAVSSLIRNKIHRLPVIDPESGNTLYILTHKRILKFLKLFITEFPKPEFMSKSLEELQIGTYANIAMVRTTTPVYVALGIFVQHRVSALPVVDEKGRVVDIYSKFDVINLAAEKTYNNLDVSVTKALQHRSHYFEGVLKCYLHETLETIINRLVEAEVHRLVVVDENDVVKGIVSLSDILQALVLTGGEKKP
T2 sequence (Q13131 whole entry partner): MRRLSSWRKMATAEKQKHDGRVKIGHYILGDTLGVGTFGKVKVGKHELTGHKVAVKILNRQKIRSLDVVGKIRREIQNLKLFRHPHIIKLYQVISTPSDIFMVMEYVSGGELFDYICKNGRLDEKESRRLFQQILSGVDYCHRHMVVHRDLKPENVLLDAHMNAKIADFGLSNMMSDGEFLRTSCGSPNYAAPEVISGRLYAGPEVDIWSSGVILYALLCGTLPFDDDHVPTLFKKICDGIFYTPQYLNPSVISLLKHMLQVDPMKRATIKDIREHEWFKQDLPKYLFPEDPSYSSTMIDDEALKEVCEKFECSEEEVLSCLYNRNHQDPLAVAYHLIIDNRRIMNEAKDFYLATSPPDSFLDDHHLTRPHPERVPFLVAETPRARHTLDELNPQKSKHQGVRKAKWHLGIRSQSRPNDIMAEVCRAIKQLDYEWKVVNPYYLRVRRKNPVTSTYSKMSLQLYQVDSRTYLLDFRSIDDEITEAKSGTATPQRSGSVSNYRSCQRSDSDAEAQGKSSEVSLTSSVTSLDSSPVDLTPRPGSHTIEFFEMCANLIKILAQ
T2 sequence (Q9Y478 2-270 partner limits assumed): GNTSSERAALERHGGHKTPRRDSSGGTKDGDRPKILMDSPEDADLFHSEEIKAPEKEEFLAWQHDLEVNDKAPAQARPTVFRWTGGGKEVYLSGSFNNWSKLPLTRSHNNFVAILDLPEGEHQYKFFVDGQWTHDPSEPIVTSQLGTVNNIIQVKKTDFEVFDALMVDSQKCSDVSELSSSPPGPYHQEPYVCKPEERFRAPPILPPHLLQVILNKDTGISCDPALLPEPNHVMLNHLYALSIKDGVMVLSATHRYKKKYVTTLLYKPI

[5] = target: T2, AMP-activated protein kinase (AMPK) alpha-1/beta-1/gamma-1 (Homo sapiens); settings: at 10 µM
[6] = target: T3, AMP-activated protein kinase, AMPK (Homo sapiens) (UniProt P54646+O43741+P54619+Q9UGJ0+Q9Y478+Q13131+Q9UGI9); settings: at 1 µM
[7] = target: T3, AMP-activated protein kinase, AMPK (Homo sapiens); settings: at 10 µM
[8] = target: T4, NUAK family SNF1-like kinase 1 (Homo sapiens) (UniProt O60285); settings: at 1 µM
T4 sequence (whole entry): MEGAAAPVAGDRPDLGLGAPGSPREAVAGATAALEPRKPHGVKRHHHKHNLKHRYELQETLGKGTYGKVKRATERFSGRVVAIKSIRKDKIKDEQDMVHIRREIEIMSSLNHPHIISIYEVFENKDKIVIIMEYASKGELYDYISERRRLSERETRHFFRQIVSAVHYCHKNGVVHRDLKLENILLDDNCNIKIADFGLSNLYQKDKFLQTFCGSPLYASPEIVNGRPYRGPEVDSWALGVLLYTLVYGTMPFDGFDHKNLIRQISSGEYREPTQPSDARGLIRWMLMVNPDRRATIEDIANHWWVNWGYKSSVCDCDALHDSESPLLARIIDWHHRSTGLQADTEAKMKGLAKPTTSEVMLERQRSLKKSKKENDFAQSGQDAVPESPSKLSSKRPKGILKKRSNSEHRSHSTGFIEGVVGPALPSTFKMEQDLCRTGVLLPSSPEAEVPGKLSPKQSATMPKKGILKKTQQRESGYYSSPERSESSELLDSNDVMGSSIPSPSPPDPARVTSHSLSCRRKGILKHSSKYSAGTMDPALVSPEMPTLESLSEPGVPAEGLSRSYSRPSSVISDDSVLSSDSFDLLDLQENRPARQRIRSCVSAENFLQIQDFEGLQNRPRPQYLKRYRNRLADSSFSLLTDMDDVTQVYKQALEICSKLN

[9] = target: T4, NUAK family SNF1-like kinase 1 (Homo sapiens); settings: at 10 µM
[10] = target: T5, Mitogen-activated protein kinase kinase kinase 5 (Homo sapiens) (UniProt Q99683); settings: at 1 µM
T5 sequence (whole entry): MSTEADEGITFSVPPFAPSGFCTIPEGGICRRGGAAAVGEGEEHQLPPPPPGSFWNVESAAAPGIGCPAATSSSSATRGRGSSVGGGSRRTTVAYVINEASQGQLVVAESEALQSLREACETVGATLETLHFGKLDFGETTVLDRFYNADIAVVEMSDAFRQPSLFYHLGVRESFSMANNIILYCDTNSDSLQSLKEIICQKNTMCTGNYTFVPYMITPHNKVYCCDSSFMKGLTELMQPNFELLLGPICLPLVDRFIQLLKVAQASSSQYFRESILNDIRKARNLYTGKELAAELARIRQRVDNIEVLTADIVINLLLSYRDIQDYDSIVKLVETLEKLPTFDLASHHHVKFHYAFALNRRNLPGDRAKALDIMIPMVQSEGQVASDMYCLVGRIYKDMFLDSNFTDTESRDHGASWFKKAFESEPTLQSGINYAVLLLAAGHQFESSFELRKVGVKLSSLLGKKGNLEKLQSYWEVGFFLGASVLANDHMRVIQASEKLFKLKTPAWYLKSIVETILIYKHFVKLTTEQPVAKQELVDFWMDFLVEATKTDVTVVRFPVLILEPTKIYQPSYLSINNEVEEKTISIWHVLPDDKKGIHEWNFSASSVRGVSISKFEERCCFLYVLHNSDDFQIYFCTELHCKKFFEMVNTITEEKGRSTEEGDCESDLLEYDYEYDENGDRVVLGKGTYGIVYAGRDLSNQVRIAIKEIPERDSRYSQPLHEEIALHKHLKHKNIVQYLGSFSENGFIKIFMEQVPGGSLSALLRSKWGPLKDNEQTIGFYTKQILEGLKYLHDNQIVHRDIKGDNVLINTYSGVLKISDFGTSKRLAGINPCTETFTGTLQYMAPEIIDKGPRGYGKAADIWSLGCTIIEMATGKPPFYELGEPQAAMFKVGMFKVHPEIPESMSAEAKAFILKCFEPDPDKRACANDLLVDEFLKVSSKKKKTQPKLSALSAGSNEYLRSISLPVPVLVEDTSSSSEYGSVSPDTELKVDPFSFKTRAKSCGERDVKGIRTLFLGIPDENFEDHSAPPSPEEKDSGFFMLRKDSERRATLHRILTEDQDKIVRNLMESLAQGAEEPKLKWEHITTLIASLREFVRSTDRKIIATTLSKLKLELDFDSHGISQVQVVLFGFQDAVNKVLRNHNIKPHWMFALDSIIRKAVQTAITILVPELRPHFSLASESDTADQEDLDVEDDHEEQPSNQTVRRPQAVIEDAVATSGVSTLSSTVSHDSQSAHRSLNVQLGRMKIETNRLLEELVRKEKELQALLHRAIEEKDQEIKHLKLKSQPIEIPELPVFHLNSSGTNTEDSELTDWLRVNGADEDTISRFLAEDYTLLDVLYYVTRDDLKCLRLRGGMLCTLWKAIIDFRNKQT

[11] = target: Platelet-derived growth factor receptor alpha (Homo sapiens) (UniProt P16234); settings: at 1 µM
Platelet-derived growth factor receptor alpha (Homo sapiens), sequence (P16234 whole entry): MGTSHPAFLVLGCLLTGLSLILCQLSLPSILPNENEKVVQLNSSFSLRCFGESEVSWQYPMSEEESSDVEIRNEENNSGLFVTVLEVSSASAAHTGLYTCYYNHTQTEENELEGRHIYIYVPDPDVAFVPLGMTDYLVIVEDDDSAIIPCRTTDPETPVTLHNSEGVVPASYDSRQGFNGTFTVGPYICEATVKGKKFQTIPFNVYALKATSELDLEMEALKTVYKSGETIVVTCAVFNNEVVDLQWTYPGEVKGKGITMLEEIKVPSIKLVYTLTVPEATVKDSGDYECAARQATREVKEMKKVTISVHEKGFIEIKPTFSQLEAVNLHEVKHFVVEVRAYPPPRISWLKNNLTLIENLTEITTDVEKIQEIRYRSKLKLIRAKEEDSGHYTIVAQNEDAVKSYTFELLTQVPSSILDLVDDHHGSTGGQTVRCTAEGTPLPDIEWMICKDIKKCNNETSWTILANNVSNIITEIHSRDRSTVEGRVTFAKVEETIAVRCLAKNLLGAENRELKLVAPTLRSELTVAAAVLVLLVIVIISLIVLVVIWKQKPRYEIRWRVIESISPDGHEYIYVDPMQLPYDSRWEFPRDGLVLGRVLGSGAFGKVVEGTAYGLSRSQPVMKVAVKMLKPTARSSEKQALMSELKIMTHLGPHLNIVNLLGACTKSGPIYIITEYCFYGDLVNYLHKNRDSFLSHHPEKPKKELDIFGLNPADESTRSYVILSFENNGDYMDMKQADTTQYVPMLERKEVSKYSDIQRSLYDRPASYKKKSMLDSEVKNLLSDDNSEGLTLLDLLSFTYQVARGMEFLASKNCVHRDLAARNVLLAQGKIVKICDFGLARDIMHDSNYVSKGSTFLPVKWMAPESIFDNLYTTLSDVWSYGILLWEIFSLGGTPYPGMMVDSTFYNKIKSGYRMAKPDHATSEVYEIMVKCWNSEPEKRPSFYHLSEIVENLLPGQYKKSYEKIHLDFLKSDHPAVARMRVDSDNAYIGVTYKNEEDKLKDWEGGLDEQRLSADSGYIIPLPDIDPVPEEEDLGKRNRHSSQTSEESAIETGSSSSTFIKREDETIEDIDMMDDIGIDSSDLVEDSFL

[12] = target: Platelet-derived growth factor receptor beta (Homo sapiens) (UniProt P09619); settings: at 1 µM
Platelet-derived growth factor receptor beta (Homo sapiens), sequence (P09619 whole entry): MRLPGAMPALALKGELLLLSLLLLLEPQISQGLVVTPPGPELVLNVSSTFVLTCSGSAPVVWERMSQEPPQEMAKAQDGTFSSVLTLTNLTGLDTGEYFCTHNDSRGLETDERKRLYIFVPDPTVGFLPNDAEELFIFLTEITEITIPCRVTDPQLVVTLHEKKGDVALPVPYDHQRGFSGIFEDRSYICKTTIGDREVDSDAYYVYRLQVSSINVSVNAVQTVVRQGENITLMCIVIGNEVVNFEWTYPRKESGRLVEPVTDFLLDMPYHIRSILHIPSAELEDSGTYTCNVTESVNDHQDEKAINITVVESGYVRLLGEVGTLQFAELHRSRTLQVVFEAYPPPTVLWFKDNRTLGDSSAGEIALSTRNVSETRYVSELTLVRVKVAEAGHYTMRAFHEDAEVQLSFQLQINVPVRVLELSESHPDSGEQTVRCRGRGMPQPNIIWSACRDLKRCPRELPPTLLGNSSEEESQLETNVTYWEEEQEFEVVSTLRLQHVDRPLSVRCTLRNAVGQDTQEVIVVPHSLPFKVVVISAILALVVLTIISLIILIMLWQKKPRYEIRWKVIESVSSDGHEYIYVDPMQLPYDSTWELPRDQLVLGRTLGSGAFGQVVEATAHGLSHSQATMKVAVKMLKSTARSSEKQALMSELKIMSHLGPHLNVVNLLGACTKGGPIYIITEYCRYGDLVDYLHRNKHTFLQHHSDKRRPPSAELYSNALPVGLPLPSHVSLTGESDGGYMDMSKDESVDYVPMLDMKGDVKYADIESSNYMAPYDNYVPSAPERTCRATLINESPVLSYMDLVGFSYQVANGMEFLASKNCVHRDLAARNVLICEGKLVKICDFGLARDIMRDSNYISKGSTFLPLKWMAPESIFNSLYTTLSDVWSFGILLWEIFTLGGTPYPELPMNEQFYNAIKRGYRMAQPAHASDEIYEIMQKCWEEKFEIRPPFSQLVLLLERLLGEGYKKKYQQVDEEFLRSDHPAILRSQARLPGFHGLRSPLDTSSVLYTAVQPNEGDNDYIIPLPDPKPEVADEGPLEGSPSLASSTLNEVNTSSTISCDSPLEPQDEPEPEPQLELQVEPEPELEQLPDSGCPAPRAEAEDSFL

[13] = target: Platelet-derived growth factor receptor beta (Homo sapiens) (UniProt P09619); settings: at 10 µM
[14] = target: T6, 3-phosphoinositide-dependent protein kinase 1 (Homo sapiens) (UniProt O15530); settings: at 1 µM
T6 sequence (whole entry): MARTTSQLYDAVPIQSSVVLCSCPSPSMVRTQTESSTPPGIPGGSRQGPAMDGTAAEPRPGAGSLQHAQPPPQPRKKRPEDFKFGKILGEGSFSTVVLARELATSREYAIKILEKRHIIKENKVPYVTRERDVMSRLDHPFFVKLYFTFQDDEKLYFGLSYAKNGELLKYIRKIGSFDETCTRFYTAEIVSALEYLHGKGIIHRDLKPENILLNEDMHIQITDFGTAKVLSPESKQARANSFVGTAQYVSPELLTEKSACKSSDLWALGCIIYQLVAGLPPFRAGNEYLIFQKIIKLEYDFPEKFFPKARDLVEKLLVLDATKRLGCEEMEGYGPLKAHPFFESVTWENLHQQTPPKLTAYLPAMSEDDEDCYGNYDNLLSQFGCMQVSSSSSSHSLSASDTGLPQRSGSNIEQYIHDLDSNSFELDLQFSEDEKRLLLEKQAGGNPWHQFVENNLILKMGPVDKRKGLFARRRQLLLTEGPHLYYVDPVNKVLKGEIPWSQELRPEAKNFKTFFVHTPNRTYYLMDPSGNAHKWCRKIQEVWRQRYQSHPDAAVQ

[15] = target: T6, 3-phosphoinositide-dependent protein kinase 1 (Homo sapiens); settings: at 10 µM
[16] = target: cAMP-dependent protein kinase catalytic subunit alpha (Homo sapiens) (UniProt P17612); settings: at 1 µM
[17] = target: cAMP-dependent protein kinase catalytic subunit alpha (Homo sapiens) (UniProt P17612); settings: at 10 µM
[18] = target: RAC-gamma serine/threonine-protein kinase (Homo sapiens) (UniProt Q9Y243); settings: at 1 µM
[19] = target: RAC-gamma serine/threonine-protein kinase (Homo sapiens) (UniProt Q9Y243); settings: at 10 µM
[20] = target: Platelet-derived growth factor receptor alpha (Homo sapiens) (UniProt P16234); settings: at 10 µM

ALK tyrosine kinase receptor (Homo sapiens), sequence (Q9UM73 19-1620 limits assumed): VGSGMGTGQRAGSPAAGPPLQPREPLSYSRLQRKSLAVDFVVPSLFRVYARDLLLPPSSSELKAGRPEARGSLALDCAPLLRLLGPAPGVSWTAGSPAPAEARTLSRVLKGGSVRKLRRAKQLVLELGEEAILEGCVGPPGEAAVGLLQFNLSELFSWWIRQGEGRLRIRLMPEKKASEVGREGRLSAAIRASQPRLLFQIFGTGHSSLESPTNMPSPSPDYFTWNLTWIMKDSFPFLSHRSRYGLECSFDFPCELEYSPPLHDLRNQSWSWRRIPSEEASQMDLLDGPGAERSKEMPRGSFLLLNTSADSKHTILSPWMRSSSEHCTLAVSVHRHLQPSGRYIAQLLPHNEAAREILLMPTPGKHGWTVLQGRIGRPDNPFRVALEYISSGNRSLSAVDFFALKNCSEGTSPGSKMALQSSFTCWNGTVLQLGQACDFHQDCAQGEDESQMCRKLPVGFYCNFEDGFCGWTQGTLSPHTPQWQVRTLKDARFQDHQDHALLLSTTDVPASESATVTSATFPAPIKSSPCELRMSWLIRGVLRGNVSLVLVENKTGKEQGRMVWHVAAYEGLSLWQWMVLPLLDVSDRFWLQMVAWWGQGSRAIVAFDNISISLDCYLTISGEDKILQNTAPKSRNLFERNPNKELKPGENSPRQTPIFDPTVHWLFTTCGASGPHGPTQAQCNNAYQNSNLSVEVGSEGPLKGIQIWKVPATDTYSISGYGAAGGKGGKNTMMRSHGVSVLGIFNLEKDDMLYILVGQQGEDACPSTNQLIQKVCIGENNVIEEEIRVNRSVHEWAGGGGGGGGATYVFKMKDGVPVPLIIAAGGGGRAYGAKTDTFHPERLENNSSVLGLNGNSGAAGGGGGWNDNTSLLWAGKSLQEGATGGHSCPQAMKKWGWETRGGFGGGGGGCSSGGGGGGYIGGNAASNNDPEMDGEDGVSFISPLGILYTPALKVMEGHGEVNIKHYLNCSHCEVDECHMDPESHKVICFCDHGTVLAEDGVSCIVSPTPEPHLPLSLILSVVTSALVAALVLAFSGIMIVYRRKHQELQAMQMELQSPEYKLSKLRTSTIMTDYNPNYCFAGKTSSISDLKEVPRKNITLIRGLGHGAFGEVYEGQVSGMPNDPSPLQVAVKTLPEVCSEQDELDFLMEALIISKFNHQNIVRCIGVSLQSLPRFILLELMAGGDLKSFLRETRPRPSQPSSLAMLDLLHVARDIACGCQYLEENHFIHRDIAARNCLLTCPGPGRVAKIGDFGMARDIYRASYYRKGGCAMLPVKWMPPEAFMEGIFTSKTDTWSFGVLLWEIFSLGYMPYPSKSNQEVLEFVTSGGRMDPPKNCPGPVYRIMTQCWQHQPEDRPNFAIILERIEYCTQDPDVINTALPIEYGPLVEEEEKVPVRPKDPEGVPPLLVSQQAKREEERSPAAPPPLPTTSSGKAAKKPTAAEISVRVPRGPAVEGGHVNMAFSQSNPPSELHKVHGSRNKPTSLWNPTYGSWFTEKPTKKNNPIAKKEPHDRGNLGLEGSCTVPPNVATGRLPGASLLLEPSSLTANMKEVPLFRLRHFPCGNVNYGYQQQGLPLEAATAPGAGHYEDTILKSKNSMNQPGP

SMILES	residual activity [1]	residual activity [2]	residual activity [3]	residual activity [4]	residual activity [5]	residual activity [6]	residual activity [7]	residual activity [8]	residual activity [9]	residual activity [10]	residual activity [11]	residual activity [12]	residual activity [13]	residual activity [14]	residual activity [15]	residual activity [16]	residual activity [17]	residual activity [18]	residual activity [19]	residual activity [20]
O=C(CCCc1ccc(-c2ccccc2F)cc1)Nc1ccc(O)cc1	44%	111%	94%	106%	89%	106%	99%	96%	78%	99%	103%	102%	125%	105%	90%	107%	128%	109%	87%	
CCN(CC)CCNC(=O)c1c(C)[nH]c(/C=C2\C(=O)Nc3ccc(Cl)cc32)c1C	2%	126%	99%	7%	3%	4%	4%	6%	6%	60%	2%	1%	1%	78%	39%	81%		79%	33%	1%
Nc1ncnc2c1c(-c1ccc(Oc3ccccc3)cc1)cn2C1CCCC1	27%	125%		99%	61%	94%	63%	83%	67%	90%	17%	54%	6%	104%	95%	85%	88%	98%	71%	4%
CCCCc1c(-c2ccc(OC)cc2)[nH]c2nccnc12	31%	81%	39%	82%		74%	92%	15%	22%		105%	104%	105%	70%	65%	86%		119%		111%
Nc1ncnc2[nH]nc(Nc3ccc(F)cc3)c12	67%	114%	77%	100%	69%	99%	65%	98%	90%		105%	107%	109%	92%	40%		77%		71%	111%
Cn1c2ccccc2c2c3c(c4c5ccccc5n(CCC#N)c4c21)CNC3=O	4%	108%	64%	22%	22%	19%	16%	10%	6%	17%	98%			6%	6%					76%
CCOC(=O)c1c(C)[nH]c(/C=C2\C(=O)Nc3ccccc32)c1C	118%	120%	83%	80%	65%	85%	74%	88%	85%		43%	90%	92%							45%
CCCCc1c(-c2ccc(O)cc2)[nH]c2nccnc12	37%	88%	34%	85%	71%	75%	67%	12%	16%	93%				60%	31%					
COc1cc2nccc(Oc3ccc(NC(=S)NC(=O)c4ccccc4C)cc3)c2cc1OC	47%	126%	96%	88%	70%			81%	74%	88%	7%	31%	9%			90%		94%	72%	2%
COc1ccc(CNC(=O)Nc2ncc([N+](=O)[O-])s2)cc1	64%		109%									101%	100%			109%				
CCCC(=O)Oc1ccc2[nH]c(C(=O)c3cc4ccccc4[nH]3)cc2c1	99%	132%	98%	85%	81%	91%	96%	98%	84%		108%	99%	93%			88%	89%	102%	103%	85%
Nc1nc(Nc2ccc(S(N)(=O)=O)cc2)nn1C(=O)c1c(F)cccc1F	38%	100%	47%	58%	11%	47%	15%	4%	7%	102%		108%	82%	68%	21%			110%		
